Test results as given in PubChem BioAssay (NCATS).
Records with an inconclusive call do not appear. Where a call stands in place of a potency, no number is given. A number with no mark means an inactive call. The source made the active and inactive calls. The call rests on the fitted dose curve; in most records, active means well fitted curve in the direction sought with a large enough effect; inconclusive means small, poorly fitted or top-dose-only effect, or another doubt; inactive means no such curve, though single readings can be large; an effect the other way counts as inactive or inconclusive.

Legend:
[1] = biological target: Cellular tumor antigen p53 (Homo sapiens) (UniProt P04637); test: Primary qHTS for small molecule compounds that upregulate eGFP-tagged delta133p53alpha (in N-terminal) cells. (AID 2060322); settings: NCI-H358 eGFP-delta133p53alpha fluorescence, 24 h; activation: active compounds read high; further: nearly all actives have a fitted effect of over 75% in size; further: potency means the concentration at half of the fitted maximal effect; on activation: series mostly up to about 56 µM
How it was run: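 NCI-H358 cells pre-induced 24 h with 10 ng/ml doxycycline to express N-terminal eGFP-delta133p53alpha, then dosed 24 h at 37C without doxycycline; fixed, Hoechst-stained, GFP intensity by laser scanning cytometry, normalized to DMSO (0%) and 57.5 uM 5-azacytidine (100%).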

[2] = biological target: Aldehyde dehydrogenase, mitochondrial (Homo sapiens) (UniProt P05091); test: qHTS for Inhibitors of the Aldehyde Dehydrogenase Family (ALDH2) Primary screen (AID 2061308); further: nearly all actives have a fitted effect of over 55% in size
[3] = biological target: Retinaldehyde dehydrogenase 3 (Homo sapiens) (UniProt P47895); test: qHTS for Inhibitors of the Aldehyde Dehydrogenase Family (ALDH1A3) Primary screen (AID 2061315)
[4] = biological target: Aldehyde dehydrogenase 1A1 (Homo sapiens) (UniProt P00352); test: qHTS for Inhibitors of the Aldehyde Dehydrogenase Family (ALDH1A1) Confirmatory screens (AID 2061316); further: potency means the concentration at half of the fitted maximal effect; nearly all actives have a fitted effect of over 65% in size

Chain of Cellular tumor antigen p53 (Homo sapiens) (P04637 whole entry, looked up): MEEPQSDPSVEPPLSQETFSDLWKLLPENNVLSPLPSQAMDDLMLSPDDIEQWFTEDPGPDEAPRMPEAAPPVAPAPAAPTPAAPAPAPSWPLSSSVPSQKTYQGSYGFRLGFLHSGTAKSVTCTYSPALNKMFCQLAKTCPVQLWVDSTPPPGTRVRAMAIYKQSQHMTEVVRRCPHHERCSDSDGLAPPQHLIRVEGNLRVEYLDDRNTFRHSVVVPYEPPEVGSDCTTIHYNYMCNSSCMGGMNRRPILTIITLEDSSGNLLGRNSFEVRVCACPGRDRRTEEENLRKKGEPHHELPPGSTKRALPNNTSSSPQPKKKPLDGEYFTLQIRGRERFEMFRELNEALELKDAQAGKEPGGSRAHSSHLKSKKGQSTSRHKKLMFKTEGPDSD

| Structure (SMILES) | activation [1] [%] | Potency [2] | Potency [3] | Potency [4] | Potency [1] |
| --- | --- | --- | --- | --- | --- |
| C/C=C\NC(=O)C1NC(=O)C(CC(N)=O)NC(=O)C(NC(=O)C(=O)C(C)CC)Cc2ccc(O)c(c2)-c2cccc3c2NC(=O)C3(O)C1O (stereo unspecified) | 3.82 | inactive | inactive |  |  |
| COc1cccc(Cn2ncc3c4sc(S(C)=O)cc4n(C)c3c2=O)c1 (stereo unspecified) | 7.67 | inactive | inactive |  |  |
| CC1=CCC2C(C)(C)CCCC2(C)C1CC12OC1C(O)C(CO)=CC2O (stereo unspecified) | -16.8 | inactive | inactive |  |  |
| C=C1C(OC2OCC(O)C(O)C2O)CC2C(C)(C)C(O)CCC2(C)C1CC/C(C)=C\CO (stereo unspecified) | 7.63 | inactive | inactive |  |  |
| O=C(O)CCc1cc2ccoc2cc1O[C@@H]1O[C@H](CO)[C@@H](O)[C@H](O)[C@H]1O | 6.11 | inactive | inactive |  |  |
| C=C(C(=O)O)C1CCC(C)C2CCC(=O)OC2(C)C1 (stereo unspecified) | 18.8 | inactive | inactive |  |  |
| O=C(OC[C@H]1O[C@H](O[C@]2(CO)O[C@H](CO)[C@@H](O)[C@@H]2O)[C@H](O)[C@@H](O)[C@@H]1O)c1ccc(O)cc1 | -2.68 | inactive | inactive |  |  |
| COc1ccc([C@@]2(O)c3c(ccc(CC=C(C)C)c3O)NC(=O)[C@@H]2OC)cc1 | -19.1 | inactive | inactive |  |  |
| CC1=CC(=O)C(=C(C)C)CC2C1CCC2(C)O (stereo unspecified) | -7.14 | inactive | inactive |  |  |
| Cc1ccc(F)cc1C(=O)Nc1ccc(C(=O)N2Cc3cccn3Cc3ccccc32)c(Cl)c1 | 1.67 | inactive | inactive |  |  |
| CC(C)(C)OC(=O)c1ncn2c1C(C)(C)Nc1ccccc1-2 | -12.5 | inactive | inactive |  |  |
| CN1c2c(nc(N)[nH]c2=O)NC[C@@H]1CNc1ccc(C(=O)N[C@@H](CCC(=O)O)C(=O)O)cc1 | -8.33 | inactive | inactive |  |  |
| C[C@H](O)[C@H](O)[C@H]1CNc2nc(N)[nH]c(=O)c2N1 | 10.3 | inactive | inactive | 12.7 µM (active) |  |
| CC(=O)C=C=C1C(C)(C)CC(O[C@@H]2O[C@H](CO)[C@@H](O)[C@H](O)[C@H]2O)CC1(C)O (stereo partly specified) | -1.79 | inactive | inactive |  |  |
| C/C=C1\[C@H](O[C@@H]2O[C@H](CO)[C@@H](O)[C@H](O)[C@H]2O)OC=C(C(=O)OC)[C@H]1CC(=O)O | 3.82 | inactive | inactive |  |  |
| CC1=CC(=O)CC(C)(C)C1CCC(C)O[C@@H]1O[C@H](CO)[C@@H](O)[C@H](O)[C@H]1O (stereo partly specified) | -3.57 | inactive | inactive |  |  |
| CC(=O)N1c2ccccc2C2(O)CC3C(=O)NC(CC(C)C)C(=O)N3C12 (stereo unspecified) | -32.8 | inactive | inactive |  |  |
| CC[C@H](C)/C=C(C)/C=C/C1=CC2=C(Cl)C(=O)[C@](C)(O)[C@H](OC(C)=O)[C@H]2CO1 |  | inactive | inactive |  | 14.8 µM (active) |
| Cc1ccc(Nc2nnc(-c3ccc([N+](=O)[O-])cc3)o2)cc1Cl | 9.82 | inactive | inactive |  |  |
| C[C@@H]1O[C@@H](O[C@H]2[C@H](O)[C@@H](O)[C@H](O[C@H]3[C@H](O[C@H]4CC[C@@]5(C)C(=CC[C@@H]6C5CC[C@]5(C)[C@@H]7[C@H](C[C@@H]65)O[C@]5(CC[C@@](C)(CO[C@@H]6O[C@H](CO)[C@@H](O)[C@H](O)[C@H]6O)O5)[C@H]7C)C4)O[C@H](CO)[C@@H](O)[C@@H]3O)O[C@@H]2CO)[C@H](O)[C@H](O)[C@H]1O (stereo partly specified) |  | inactive | inactive |  | 3.6 µM (active) |
| Cc1ccc(S(=O)(=O)n2ccc(-c3c(-c4ccc(Cl)cc4)noc3C)n2)cc1 | -18.8 | inactive | inactive |  |  |
| CCCCn1ccc(N2CCC(c3ccccc3)CC2)c(Cl)c1=O | -2.33 | inactive | inactive |  |  |
| COc1cc2nc(=NC(=O)c3cccnc3)n3c(c2cc1OC)NCC3 | 3.34 | inactive | inactive |  |  |
| CC(=O)OC1C(O)/C(C)=C\C2C(OC(=O)c3ccccc3)C(C)CC2(OC(C)=O)C(OC(C)=O)C(C)/C=C/C(C)(C)C1OC(C)=O (stereo unspecified) | -20.5 | inactive | inactive |  |  |
| C[C@@H]1O[C@@H](OC2C(CO)OC(OCC3OC(OC(=O)[C@]45CCC(C)(C)CC4C4=CCC6[C@@]7(C)CC[C@@H](O)[C@](C)(C(=O)O)C7CC[C@@]6(C)[C@]4(C)CC5)C(O)C(O)C3O)C(O)C2O)[C@H](O)[C@H](O)[C@H]1O (stereo partly specified) | -3.82 | inactive | inactive |  |  |
| C=C[C@H]1[C@H](O[C@@H]2O[C@H](CO)[C@@H](O)[C@H](O)[C@H]2O)OC=C2C(=O)N3Cc4c([nH]c5ccccc5c4=O)[C@@H]3C[C@H]21 | 0.893 | inactive | inactive |  |  |
| C=C[C@H]1[C@H](O[C@@H]2O[C@H](CO)[C@@H](O)[C@H](O)[C@H]2O)OC=C(C(=O)OC)[C@H]1CCO | -7.63 | inactive | inactive |  |  |
| COc1cc(O)cc(/C=C/c2ccc(O[C@@H]3O[C@H](CO)[C@@H](O)[C@H](O)[C@H]3O)cc2)c1 | -11.6 | inactive | inactive |  |  |
| CCCCCc1ccc(/C=C/C(=O)Nc2cc(Cl)ccc2C(=O)O)cc1 | -1 | inactive | inactive |  |  |
| Cc1cc(NC(=O)c2cccc(NC(=O)/C=C/CN(C)C)c2)ccc1Nc1nccc(-c2cccnc2)n1 |  | inactive | inactive |  | 26.9 µM (active) |
